Key:
Experiment in all cases: DAPPL (digital affinity profiling via proximity ligation, sequencing); 10 mM Tris-HCl pH 7.5, 50 mM NaCl, 1 mM DTT, 4% glycerol, room temperature, 30 min; GST-TFs on glutathione beads, 16-mer random dsDNA library, 0.1% formaldehyde crosslink after washing; high values mean tight binding
FLI1 = target: T1, FLI1 (Homo sapiens, UniProt Q01543 1-452); conditions: protein: recombinant; tags: N-terminal GST; dsDNA, one strand shown
T1 sequence: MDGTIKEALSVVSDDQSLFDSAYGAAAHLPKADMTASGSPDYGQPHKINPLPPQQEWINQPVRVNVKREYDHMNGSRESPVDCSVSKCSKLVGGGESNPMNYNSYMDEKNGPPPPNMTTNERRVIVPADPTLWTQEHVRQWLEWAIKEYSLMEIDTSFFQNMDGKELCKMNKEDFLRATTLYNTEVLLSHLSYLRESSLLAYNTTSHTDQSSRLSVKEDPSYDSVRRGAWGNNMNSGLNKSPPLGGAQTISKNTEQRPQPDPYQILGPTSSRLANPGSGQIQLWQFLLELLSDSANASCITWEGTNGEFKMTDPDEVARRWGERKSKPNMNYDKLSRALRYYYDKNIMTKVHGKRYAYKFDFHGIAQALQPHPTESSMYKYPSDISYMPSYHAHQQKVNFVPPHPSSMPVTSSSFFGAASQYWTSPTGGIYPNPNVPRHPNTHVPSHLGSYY
In short: (§1)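 Sequencing on an Illumina NextSeq500 followed washing, crosslinking with 0.1% formaldehyde, proximity ligation (BsaI/T4 ligase, 1 h, 37 °C) and PCR amplification of pools that had been incubated for 30 min at room temperature with 200 nmole of a random double-stranded 16-mer DNA library in Tris/NaCl/DTT/glycerol buffer. Each pool held DNA-barcoded human transcription factors, expressed in yeast as GST fusions and captured on glutathione beads, plus a tag-only sample. Binding signal is a hexamer's read frequency for a factor divided by its frequency in the tag-only sample.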

ELK1 = target: T2, ELK1 (Homo sapiens, UniProt P19419 1-428); conditions: protein: recombinant; tags: N-terminal GST; dsDNA, one strand shown
T2 sequence: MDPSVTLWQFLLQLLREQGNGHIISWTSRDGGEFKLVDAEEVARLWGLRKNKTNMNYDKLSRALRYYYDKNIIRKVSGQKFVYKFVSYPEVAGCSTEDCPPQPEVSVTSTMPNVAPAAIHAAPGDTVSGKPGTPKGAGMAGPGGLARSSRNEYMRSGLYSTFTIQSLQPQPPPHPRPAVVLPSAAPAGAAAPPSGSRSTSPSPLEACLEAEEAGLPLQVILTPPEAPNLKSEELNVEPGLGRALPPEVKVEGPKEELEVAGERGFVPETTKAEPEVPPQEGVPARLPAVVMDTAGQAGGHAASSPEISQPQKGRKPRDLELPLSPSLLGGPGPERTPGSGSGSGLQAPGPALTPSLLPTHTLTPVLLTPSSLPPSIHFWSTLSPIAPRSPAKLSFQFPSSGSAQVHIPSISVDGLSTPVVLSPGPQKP
In short: as §1

GABPA = target: T3, GABPA (Homo sapiens, UniProt Q06546 1-454); conditions: protein: recombinant; tags: N-terminal GST; dsDNA, one strand shown
T3 sequence: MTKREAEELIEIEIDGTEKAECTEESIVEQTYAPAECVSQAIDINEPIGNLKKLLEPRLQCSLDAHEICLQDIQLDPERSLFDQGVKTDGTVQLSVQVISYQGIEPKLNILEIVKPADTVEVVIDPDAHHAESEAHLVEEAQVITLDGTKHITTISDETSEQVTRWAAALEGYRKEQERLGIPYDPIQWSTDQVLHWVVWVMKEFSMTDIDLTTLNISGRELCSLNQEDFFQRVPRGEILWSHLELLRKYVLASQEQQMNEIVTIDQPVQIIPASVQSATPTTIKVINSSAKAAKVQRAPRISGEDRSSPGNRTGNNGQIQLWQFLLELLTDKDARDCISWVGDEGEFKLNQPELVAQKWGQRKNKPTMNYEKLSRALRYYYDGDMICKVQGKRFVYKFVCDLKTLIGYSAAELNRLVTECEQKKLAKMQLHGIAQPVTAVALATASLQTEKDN
In short: as §1

ERG = target: T4, ERG (Homo sapiens, UniProt P11308 1-479); conditions: protein: recombinant; tags: N-terminal GST; dsDNA, one strand shown
T4 sequence: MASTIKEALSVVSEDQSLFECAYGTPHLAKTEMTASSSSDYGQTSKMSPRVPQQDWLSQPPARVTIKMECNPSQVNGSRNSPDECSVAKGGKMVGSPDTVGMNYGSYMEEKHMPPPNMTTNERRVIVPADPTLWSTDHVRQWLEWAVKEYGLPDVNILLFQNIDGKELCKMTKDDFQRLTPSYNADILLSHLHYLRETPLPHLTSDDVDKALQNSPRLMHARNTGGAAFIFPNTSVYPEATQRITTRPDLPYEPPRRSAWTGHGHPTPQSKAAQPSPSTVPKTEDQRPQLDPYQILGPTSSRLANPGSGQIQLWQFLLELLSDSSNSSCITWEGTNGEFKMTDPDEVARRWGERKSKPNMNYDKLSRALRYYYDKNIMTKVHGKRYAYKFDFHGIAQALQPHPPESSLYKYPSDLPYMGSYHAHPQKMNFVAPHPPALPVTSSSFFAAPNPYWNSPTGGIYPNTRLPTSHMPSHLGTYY
In short: as §1

ELF1 = ELF1 (Homo sapiens, UniProt P32519 1-619); conditions: protein: recombinant; tags: N-terminal GST; dsDNA, one strand shown
In short: as §1

EHF = target: T5, EHF (Homo sapiens, UniProt Q9NZC4 1-300); conditions: protein: recombinant; tags: N-terminal GST; dsDNA, one strand shown
T5 sequence: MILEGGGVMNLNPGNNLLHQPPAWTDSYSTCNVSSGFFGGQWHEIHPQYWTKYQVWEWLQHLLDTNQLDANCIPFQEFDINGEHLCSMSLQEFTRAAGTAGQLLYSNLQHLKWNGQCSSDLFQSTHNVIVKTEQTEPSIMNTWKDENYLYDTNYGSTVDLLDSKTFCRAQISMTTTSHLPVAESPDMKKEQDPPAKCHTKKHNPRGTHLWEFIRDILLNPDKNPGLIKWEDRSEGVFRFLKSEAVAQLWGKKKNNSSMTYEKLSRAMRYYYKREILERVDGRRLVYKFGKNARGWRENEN
In short: as §1

SPI1 = SPI1 (Homo sapiens, UniProt P17947 1-270); conditions: protein: recombinant; tags: N-terminal GST; dsDNA, one strand shown
In short: as §1

SPIB = SPIB (Homo sapiens, UniProt Q01892 1-262); conditions: protein: recombinant; tags: N-terminal GST; dsDNA, one strand shown
In short: as §1

ELK3 = target: T6, ELK3 (Homo sapiens, UniProt P41970 1-407); conditions: protein: recombinant; tags: N-terminal GST; dsDNA, one strand shown
T6 sequence: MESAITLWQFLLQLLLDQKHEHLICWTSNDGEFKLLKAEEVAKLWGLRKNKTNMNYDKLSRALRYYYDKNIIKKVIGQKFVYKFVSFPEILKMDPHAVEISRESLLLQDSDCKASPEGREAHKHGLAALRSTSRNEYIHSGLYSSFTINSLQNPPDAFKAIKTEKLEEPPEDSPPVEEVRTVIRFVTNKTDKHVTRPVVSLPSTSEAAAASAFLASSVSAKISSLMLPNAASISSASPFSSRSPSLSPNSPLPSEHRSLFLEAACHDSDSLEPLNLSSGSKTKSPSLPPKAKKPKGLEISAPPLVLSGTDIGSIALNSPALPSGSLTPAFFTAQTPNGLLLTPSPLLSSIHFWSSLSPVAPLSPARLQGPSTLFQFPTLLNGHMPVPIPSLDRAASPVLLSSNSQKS
In short: as §1

FEV = target: T7, FEV (Homo sapiens, UniProt Q99581 1-238); conditions: protein: recombinant; tags: N-terminal GST; dsDNA, one strand shown
T7 sequence: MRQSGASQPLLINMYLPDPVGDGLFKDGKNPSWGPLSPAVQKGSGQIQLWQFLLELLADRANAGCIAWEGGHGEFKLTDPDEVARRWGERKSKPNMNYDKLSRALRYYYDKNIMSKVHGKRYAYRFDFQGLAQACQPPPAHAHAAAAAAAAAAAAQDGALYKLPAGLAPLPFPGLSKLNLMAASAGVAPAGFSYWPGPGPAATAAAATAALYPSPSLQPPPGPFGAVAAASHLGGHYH
In short: as §1

ETV5 = ETV5 (Homo sapiens, UniProt P41161 1-510); conditions: protein: recombinant; tags: N-terminal GST; dsDNA, one strand shown
In short: as §1

HSF1 = HSF1 (Homo sapiens, UniProt Q00613 1-529); conditions: protein: recombinant; tags: N-terminal GST; chain copies: 3; dsDNA, one strand shown
In short: as §1

SPIC = target: T8, SPIC (Homo sapiens, UniProt Q8N5J4 1-248); conditions: protein: recombinant; tags: N-terminal GST; dsDNA, one strand shown
T8 sequence: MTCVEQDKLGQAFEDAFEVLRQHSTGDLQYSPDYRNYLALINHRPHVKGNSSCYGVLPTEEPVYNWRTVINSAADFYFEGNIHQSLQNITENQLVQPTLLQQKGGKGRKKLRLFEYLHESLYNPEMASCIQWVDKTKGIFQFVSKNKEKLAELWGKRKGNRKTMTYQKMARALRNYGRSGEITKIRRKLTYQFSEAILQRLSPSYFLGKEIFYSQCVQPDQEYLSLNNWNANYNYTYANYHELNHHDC
In short: as §1

ELF4 = ELF4 (Homo sapiens, UniProt Q99607 1-663); conditions: protein: recombinant; tags: N-terminal GST; dsDNA, one strand shown
In short: as §1

ELK4 = target: T9, ELK4 (Homo sapiens, UniProt P28324-2 1-405); conditions: protein: recombinant; tags: N-terminal GST; dsDNA, one strand shown
T9 sequence: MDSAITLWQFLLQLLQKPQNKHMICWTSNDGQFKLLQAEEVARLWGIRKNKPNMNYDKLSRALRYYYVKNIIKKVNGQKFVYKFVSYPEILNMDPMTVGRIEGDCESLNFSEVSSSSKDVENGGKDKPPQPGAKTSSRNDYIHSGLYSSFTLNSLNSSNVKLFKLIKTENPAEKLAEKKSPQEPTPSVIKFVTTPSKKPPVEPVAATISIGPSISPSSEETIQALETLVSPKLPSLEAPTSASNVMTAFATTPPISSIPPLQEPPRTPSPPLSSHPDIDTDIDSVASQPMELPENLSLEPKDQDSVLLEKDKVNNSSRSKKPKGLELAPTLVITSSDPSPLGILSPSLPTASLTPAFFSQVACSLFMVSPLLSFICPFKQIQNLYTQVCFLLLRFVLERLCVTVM
In short: as §1

ETV2 = target: T10, ETV2 (Homo sapiens, UniProt O00321 1-342); conditions: protein: recombinant; tags: N-terminal GST; dsDNA, one strand shown
T10 sequence: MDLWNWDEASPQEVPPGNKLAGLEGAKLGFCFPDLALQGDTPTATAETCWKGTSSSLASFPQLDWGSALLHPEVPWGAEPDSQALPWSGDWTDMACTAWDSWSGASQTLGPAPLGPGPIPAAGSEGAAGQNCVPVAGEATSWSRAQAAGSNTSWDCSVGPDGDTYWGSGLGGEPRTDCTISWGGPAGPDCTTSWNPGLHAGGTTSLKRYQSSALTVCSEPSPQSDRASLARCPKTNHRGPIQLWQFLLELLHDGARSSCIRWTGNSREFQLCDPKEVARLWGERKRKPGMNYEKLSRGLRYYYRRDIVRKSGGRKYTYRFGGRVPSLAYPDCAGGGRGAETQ
In short: as §1

ELF3 = target: T11, ELF3 (Homo sapiens, UniProt P78545 1-371); conditions: protein: recombinant; tags: N-terminal GST; dsDNA, one strand shown
T11 sequence: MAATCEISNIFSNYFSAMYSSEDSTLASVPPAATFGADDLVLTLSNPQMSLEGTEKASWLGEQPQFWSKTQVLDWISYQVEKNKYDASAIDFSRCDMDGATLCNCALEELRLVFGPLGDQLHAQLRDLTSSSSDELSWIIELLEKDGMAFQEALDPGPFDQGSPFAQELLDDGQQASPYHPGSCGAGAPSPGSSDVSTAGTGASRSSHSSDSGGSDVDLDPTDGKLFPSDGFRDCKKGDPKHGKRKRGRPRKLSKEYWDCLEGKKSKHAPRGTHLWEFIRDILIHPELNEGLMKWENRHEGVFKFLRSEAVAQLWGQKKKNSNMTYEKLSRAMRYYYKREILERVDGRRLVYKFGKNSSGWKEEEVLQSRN
In short: as §1

CRX = CRX (Homo sapiens, UniProt O43186 1-299); conditions: protein: recombinant; tags: N-terminal GST; dsDNA, one strand shown
In short: as §1

ETV1 = ETV1 (Homo sapiens, UniProt P50549 1-477); conditions: protein: recombinant; tags: N-terminal GST; dsDNA, one strand shown
In short: as §1

CRX, sequence (O43186 whole entry): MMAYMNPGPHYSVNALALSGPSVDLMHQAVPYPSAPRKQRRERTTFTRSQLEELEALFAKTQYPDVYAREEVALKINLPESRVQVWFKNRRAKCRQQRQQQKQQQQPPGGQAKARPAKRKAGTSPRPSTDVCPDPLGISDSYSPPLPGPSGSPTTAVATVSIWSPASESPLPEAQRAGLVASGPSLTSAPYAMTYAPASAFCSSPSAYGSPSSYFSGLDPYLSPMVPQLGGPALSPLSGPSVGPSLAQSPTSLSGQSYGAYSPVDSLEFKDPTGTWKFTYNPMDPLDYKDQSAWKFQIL
ELF4, sequence (Q99607 whole entry): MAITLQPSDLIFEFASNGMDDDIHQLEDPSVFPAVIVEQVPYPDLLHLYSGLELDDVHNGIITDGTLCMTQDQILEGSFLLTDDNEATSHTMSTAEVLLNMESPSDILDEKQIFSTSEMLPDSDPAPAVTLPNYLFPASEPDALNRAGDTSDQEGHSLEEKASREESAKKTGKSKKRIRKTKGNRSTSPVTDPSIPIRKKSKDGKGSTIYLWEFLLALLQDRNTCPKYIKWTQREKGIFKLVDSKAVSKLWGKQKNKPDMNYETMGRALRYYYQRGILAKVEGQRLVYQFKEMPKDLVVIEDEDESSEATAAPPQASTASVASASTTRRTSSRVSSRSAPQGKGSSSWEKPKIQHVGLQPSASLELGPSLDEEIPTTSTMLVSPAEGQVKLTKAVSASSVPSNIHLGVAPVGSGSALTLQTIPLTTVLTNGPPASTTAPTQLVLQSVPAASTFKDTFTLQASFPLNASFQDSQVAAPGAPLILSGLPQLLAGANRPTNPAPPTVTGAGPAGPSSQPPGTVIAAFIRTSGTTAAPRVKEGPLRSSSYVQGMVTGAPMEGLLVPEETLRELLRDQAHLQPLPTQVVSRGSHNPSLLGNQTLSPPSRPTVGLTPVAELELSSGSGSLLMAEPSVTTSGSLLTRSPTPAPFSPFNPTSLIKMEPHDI
ETV5, sequence (P41161 whole entry): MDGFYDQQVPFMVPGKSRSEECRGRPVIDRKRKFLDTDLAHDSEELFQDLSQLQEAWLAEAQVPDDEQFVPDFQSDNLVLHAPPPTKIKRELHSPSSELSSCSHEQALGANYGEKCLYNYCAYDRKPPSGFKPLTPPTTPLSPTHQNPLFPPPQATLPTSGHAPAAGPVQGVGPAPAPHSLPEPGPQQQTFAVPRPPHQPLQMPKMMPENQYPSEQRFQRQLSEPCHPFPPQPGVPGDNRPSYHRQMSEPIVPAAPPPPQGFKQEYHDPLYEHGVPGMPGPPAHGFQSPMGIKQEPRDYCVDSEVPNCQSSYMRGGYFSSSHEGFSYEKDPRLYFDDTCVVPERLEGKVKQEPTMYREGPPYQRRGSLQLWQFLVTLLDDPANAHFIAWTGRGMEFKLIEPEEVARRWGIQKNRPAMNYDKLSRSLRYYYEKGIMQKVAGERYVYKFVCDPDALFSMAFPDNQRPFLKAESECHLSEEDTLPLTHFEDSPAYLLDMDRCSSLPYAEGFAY
HSF1, sequence (Q00613 whole entry): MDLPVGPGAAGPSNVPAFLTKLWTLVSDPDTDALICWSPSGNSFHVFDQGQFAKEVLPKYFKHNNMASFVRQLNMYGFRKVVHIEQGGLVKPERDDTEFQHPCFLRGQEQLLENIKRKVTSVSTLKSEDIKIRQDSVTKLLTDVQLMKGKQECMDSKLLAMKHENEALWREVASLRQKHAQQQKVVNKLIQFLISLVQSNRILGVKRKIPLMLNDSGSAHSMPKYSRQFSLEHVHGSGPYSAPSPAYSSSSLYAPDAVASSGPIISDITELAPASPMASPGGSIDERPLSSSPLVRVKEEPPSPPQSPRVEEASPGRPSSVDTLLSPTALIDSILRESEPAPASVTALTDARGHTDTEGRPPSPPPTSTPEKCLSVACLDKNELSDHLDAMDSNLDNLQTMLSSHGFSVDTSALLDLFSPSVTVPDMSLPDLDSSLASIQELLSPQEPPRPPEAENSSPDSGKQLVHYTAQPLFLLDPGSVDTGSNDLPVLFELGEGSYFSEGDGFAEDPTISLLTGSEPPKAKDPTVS
SPIB, sequence (Q01892 whole entry): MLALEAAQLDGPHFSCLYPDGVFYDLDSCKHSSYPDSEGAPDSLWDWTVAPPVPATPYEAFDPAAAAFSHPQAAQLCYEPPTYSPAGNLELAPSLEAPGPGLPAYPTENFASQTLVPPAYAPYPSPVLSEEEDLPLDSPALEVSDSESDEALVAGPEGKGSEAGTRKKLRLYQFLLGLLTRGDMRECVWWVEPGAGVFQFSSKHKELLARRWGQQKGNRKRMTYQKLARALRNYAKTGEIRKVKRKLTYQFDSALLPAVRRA
ELF1, sequence (P32519 whole entry): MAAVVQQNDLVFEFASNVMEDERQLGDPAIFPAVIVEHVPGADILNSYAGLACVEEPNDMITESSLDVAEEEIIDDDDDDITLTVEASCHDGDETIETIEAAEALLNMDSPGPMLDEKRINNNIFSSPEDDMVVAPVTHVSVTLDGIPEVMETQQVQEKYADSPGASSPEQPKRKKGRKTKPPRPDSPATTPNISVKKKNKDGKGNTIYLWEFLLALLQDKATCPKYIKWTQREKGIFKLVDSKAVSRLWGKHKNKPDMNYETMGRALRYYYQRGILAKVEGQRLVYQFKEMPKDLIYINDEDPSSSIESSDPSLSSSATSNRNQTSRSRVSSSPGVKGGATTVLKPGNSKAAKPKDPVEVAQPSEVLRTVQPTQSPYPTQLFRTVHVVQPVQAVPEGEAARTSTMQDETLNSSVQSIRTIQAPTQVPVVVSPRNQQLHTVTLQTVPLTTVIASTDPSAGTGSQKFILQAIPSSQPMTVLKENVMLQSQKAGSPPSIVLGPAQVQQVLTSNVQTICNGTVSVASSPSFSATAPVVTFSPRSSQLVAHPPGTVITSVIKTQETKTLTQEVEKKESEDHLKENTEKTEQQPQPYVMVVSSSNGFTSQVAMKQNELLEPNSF
ETV1, sequence (P50549 whole entry): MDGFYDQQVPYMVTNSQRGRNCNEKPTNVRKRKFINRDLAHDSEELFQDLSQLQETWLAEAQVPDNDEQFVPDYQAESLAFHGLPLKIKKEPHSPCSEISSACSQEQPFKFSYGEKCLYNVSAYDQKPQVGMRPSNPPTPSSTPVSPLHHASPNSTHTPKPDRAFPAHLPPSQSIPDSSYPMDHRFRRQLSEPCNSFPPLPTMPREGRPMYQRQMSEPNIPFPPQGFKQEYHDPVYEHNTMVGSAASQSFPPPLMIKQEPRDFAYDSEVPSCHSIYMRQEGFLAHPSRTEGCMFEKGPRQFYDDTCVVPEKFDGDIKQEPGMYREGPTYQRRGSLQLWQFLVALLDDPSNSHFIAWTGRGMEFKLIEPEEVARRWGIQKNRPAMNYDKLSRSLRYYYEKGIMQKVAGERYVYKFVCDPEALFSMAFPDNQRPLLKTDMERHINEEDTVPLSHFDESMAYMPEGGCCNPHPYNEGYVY

CTTCCA
binding signal (FLI1): 1.5 fold enrichment (6-mer frequency, TF over GST control)
binding signal (ELK1): 1.42 fold enrichment (6-mer frequency, TF over GST control)
binding signal (GABPA): 1.34 fold enrichment (6-mer frequency, TF over GST control)
binding signal (ERG): 1.47 fold enrichment (6-mer frequency, TF over GST control)
binding signal (ELF1): 1.39 fold enrichment (6-mer frequency, TF over GST control)
binding signal (EHF): 1.53 fold enrichment (6-mer frequency, TF over GST control)
binding signal (SPI1): 1.44 fold enrichment (6-mer frequency, TF over GST control)
binding signal (SPIB): 1.51 fold enrichment (6-mer frequency, TF over GST control)
binding signal (ELK3): 1.58 fold enrichment (6-mer frequency, TF over GST control)
binding signal (FEV): 1.43 fold enrichment (6-mer frequency, TF over GST control)
binding signal (ETV5): 1.46 fold enrichment (6-mer frequency, TF over GST control)
binding signal (HSF1): 2.18 fold enrichment (6-mer frequency, TF over GST control)
binding signal (SPIC): 1.44 fold enrichment (6-mer frequency, TF over GST control)
binding signal (ELF4): 1.33 fold enrichment (6-mer frequency, TF over GST control)
binding signal (ELK4): 1.45 fold enrichment (6-mer frequency, TF over GST control)
binding signal (ETV2): 1.37 fold enrichment (6-mer frequency, TF over GST control)
binding signal (ELF3): 1.49 fold enrichment (6-mer frequency, TF over GST control)
binding signal (CRX): 1.42 fold enrichment (6-mer frequency, TF over GST control)
binding signal (ETV1): 1.48 fold enrichment (6-mer frequency, TF over GST control)

Source: paper PMC7862700, “An all-to-all approach to the identification of sequence-specific readers for epigenetic DNA modifications on cytosine”
